Experimental data from PubChem BioAssay AID1159580 (chemical genetic matrix, 2015).
About 2,000 (36%) of roughly 5,500 compounds were called active. About 18% were inconclusive and are not listed. No stated cut-off is given here; in the data, active means normalized growth mostly below about 0.91 (no sharp cut-off); inconclusive means no clear call, values can overlap the other calls; inactive means mostly above about 0.92. Some of the results follow.

Experiment: chemical genetic growth profiling, strain panel (AID 1159580);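 further: tested at 20 µM; growth read once vehicle control cultures reached saturation at 30 °C; 1 = growth at the plate median or of vehicle wells; lower values mean less growth of the strain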
Conditions: growth OD

Measured: normalized growth

Nc1cc(-c2ccc(Cl)cc2)nc(N)n1
inactive: S. cerevisiae deletion strains, locus YAL013W, strain DEP1, hits give low values 0.997 | S. cerevisiae deletion strains, locus YBR229C, strain ROT2, hits give low values 0.991 | S. cerevisiae deletion strains, locus YDL101C, strain DUN1, hits give low values 0.995 | S. cerevisiae deletion strains, locus YDL134C, strain PPH21, hits give low values 0.959 | S. cerevisiae deletion strains, locus YDR150W, strain NUM1, hits give low values 1.02 | S. cerevisiae deletion strains, locus YEL061C, strain CIN8, hits give low values 0.995 | S. cerevisiae deletion strains, locus YGR078C, strain PAC10, hits give low values 0.999 | S. cerevisiae deletion strains, locus YHR030C, strain SLT2, hits give low values 0.963 | S. cerevisiae deletion strains, locus YHR087W, strain rtc3, hits give low values 0.993 | S. cerevisiae deletion strains, locus YJL187C, strain SWE1, hits give low values 1 | S. cerevisiae deletion strains, locus YJR043C, strain POL32, hits give low values 0.982 | S. cerevisiae deletion strains, locus YJR075W, strain HOC1, hits give low values 0.972 | S. cerevisiae deletion strains, locus YKL190W, strain CNB1, hits give low values 0.965 | S. cerevisiae deletion strains, locus YLR039C, strain RIC1, hits give low values 0.914 | S. cerevisiae deletion strains, locus YLR058C, strain SHM2 (second series), hits give low values 0.993 | S. cerevisiae deletion strains, locus YLR085C, strain ARP6, hits give low values 1.02 | S. cerevisiae deletion strains, locus YLR262C, strain YPT6, hits give low values 0.85 | S. cerevisiae deletion strains, locus YML094W, strain GIM5, hits give low values 1.03 | S. cerevisiae deletion strains, locus YMR219W, strain ESC1, hits give low values 0.991 | S. cerevisiae deletion strains, locus YMR263W, strain SAP30, hits give low values 0.996 | S. cerevisiae deletion strains, locus YNL153C, strain GIM3, hits give low values 0.992 | S. cerevisiae deletion strains, locus YNL298W, strain CLA4 (second series), hits give low values 0.992 | S. cerevisiae deletion strains, locus YNL322C, strain KRE1, hits give low values 0.99 | S. cerevisiae deletion strains, locus YNR030W, strain Alg12, hits give low values 1 | S. cerevisiae deletion strains, locus YOL006C, strain TOP1, hits give low values 0.944 | S. cerevisiae deletion strains, locus YPL055C, strain LGE1, hits give low values 1.02 | S. cerevisiae deletion strains, locus YPL241C, strain CIN2, hits give low values 0.995 | S. cerevisiae deletion strains, locus YPR135W, strain CTF4, hits give low values 0.939 | S. cerevisiae strains, strain wild type, hits give low values 0.966
